Screening results: PubChem, National Center for Advancing Translational Sciences (NCATS)
A selection: hits, their analogues and other compounds. The true share with any hit is near 5.4%.
HPGD inh: HPGD (human) dehydrogenase inhibition; Potency, µM, inactives show top-dose activity change, negative = inhibition, hits mostly inhibitors; purified HPGD, NADH fluorescence kinetic, PGE2 substrate; AID 894; actives 4.3% (n = 150,000); active = well fitted inhibition curve with a large enough effect, not every such curve was filed as active; inconclusive = small, poorly fitted or top-dose-only effect, or another doubt; inactive = no such curve, though single readings can be large or run the other way; note: potency is the fitted concentration of half-maximal effect
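NADH formation kinetics: reaction with 30 uM PGE2 and 1 mM NAD+ (final), 20 nM enzyme, Tris-HCl pH 8 with Tween 20, after 15 min compound preincubation at room temperature. Fluorescence change, last versus first of five reads.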
15-hLO-2 inh: blocks human 15-lipoxygenase 2 activity; Potency, µM (highest dose often 57.1 µM), without a hit: at the highest dose activity change, negative = inhibition, actives largely listed as inhibitors; O15296; actives 0.56% (n = 110,000); purified 15hLO-2, xylenol orange hydroperoxide absorbance; note: potency is the fitted concentration of half-maximal effect; nearly all actives have a fitted effect of over 60% in size
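Read-out: hydroperoxide product oxidises ferrous iron, measured as xylenol orange complex via the 573-to-405 nm absorbance ratio after 30 min. Reaction: 50 nM enzyme, 15 min compound preincubation, 45 uM arachidonic acid, 90 min RT, Hepes pH 7.5 with Triton X-100.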
PNC inhibitor: inhibitors of perinucleolar compartment assembly | PC3M PTB-GFP, PNC prevalence imaging, 16 h; hits give low values | activity change (PNC), negative = inhibition, % at 10 µM | actives 3.1% (n = 140,000) | AID 2417;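 active = readout at or below -70, meaning at least 70% loss of cells showing the perinucleolar compartment, a nuclear body marking cancer cells; inconclusive = readout between -30 and a set limit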;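 note: plate controls were DMSO wells for no effect and camptothecin positive control wells for full effect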
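PC3M cells stably expressing PTB-GFP, 750–1000 cells/well, treated 16 h at 37 °C with compound (23 nl of library stock), in duplicate. After paraformaldehyde fixation and Hoechst stain, imaged at 20x; PNC prevalence scored by image analysis.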
IMPase Li inh: membrane-permeable IMPase blocker, potentiated with lithium; Potency, µM (highest dose often 59.4 µM), without a hit: at the highest dose activity, negative = IMPase inhibition, actives largely listed as inhibitors; actives 0.35% (n = 210,000); CHO-M1 cells, IP1 TR-FRET (IP-One), carbachol + lithium;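 note: IP1 builds up when IMPase is blocked and the TR-FRET signal falls; potency is the fitted concentration of half-maximal effect; plate controls were basal vehicle for no effect and high inhibitor control for full effect; nearly all actives have a fitted effect of over 50% in size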
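Concentration–response in CHO-M1 cells, lithium-potentiated; 30 min at 37C. IP1 detected by competitive TR-FRET after 10 min lysis at RT. Hill-fitted AC50.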
IMPase cell inh: cell-permeable inhibitors of inositol monophosphatase (IMPase); CHO-M1 cells, IP1 accumulation, HTRF TR-FRET ratio; 120,000 tested, under 10 active; inhibition (IP1 accumulation), % at 46.1 µM; AID 901; active = well fitted curve in the direction sought with a large enough effect in the signal ratio, not every such curve was filed as active; inconclusive = small, poorly fitted or top-dose-only effect, or a change in a side signal; inactive = no such curve, though single readings can be large or run the other way; the % refers to the signal ratio;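 note: cells stimulated with carbachol in lithium chloride buffer; plate controls were DMSO basal wells for no effect and reference inhibitor wells for full effect; higher means more IMPase inhibition seen as more IP1 and lower FRET ratio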
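Carbachol-driven Gq signalling in CHO-M1 cells (2000/well) generates IP1. Compounds that block IMPase raise IP1 and so reduce the FRET signal from Eu-anti-IP1 and d2-IP1 after a 10 min room-temperature lysis.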
ALOX12 inhib: inhibitors of human 12-lipoxygenase (ALOX12) | purified 12-hLO, xylenol orange hydroperoxide absorbance | Potency, µM (doses to about 57.1 µM), inactives show at the top dose activity change, negative = inhibition, most hits filed as inhibitors | actives 0.12% (n = 150,000); note: potency is the fitted concentration of half-maximal effect; nearly all actives have a fitted effect of over 55% in size
Target sequence (P18054 whole entry, looked up): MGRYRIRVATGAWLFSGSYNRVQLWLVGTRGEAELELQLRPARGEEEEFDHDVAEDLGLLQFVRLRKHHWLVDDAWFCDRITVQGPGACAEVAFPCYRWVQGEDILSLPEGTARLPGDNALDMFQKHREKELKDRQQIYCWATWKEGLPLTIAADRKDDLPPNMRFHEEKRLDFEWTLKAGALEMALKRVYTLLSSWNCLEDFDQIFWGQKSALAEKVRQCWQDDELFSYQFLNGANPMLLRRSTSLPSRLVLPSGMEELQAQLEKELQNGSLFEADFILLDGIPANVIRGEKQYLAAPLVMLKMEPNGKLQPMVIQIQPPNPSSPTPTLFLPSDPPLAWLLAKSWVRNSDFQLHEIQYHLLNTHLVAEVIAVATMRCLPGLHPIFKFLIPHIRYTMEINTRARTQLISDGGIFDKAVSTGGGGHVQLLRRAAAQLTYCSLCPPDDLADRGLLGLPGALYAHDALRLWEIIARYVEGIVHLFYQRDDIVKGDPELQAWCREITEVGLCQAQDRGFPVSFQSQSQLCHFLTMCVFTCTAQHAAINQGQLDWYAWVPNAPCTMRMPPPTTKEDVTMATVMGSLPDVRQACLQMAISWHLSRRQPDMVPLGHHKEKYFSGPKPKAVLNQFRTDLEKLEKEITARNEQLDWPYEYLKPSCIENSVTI
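Xylenol orange chromogenic assay: hydroperoxide from 12hLO oxidises Fe(II), giving red-shifted Fe(III)-XO absorbance. Conditions: 150 nM enzyme, 40 uM arachidonic acid, 25 mM Hepes pH 7.0, 0.01% Triton X-100, 30 min, room temperature.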
* hit, by the source's call; ? = inconclusive; . = not tested or not shown; ! = a repeat was not active; [ ] = another dose, or the depositor's remark. Unless noted, calls come from the whole dose curve; as a rule, active = well fitted curve in the direction sought with a large enough effect; inconclusive = small, poorly fitted or top-dose-only effect, or another doubt; inactive = no such curve, though single readings can be large; an effect the other way counts as inactive or inconclusive. Unless noted, % is set by controls: 0 for no effect and ±100 for the full control effect.

SMILES	HPGD inh	15-hLO-2 inh	PNC inhibitor	IMPase Li inh	IMPase cell inh	ALOX12 inhib
COC(=O)N1[C@H]2CC[C@@]3(C)C=C(C)O[C@]1(C)C3c1ccccc12	-2%	.	.	3%	.	.
CCOC(=O)c1ccc(N2C(=O)c3n[nH]c(C)c3C2c2ccc(OC)cc2OC)cc1 (centres undefined)	-29%	.	-119*	17%	13	0%
Fc1ccc(Nc2ncnc3ccc(-c4ccoc4)cc23)cc1	.	29%	.	3%	.	.
Cc1ccc(NC(=O)Nc2c(C)n(C)n(-c3ccccc3)c2=O)c(Cl)c1	.	.	.	.	0	.
COC1=C(Nc2ccccc2)C(=O)c2ccccc2C1=O	10µM*	.	?	71%	.	-9%
CCOC(=O)c1c(NC(=O)Cn2nc(C(F)F)cc2C(F)F)sc(C)c1C	?	6%	37	12%[38.3 µM]	-7	-14%
Cc1[nH]nc2c1/C(=N/O)CC(c1ccccc1)C2 (centres undefined)	14µM*	16%	37	-8%[38.3 µM]	6	0%
COc1ccc(-c2cc(C(F)F)n3ncc(C(=O)N4CCc5ccccc54)c3n2)cc1	.	.	.	18%	.	.
CCOC(=O)CNc1oc(-c2ccccc2)nc1-c1ccccc1	-5%	.	.	16%	.	-1%
COc1cccc([C@@H]2Oc3ccc(Br)cc3[C@H](O)[C@H]2O)c1	-14%	.	.	-5%	.	.
COc1ccc(Cc2nnc(NC(=O)C3CCCO3)s2)cc1 (centres undefined)	-18%	-2%	-123*	12%[38.3 µM]	6	-5%
Cc1ccc(OCC(O)Cn2c(NCCc3ccccc3)nc3c2c(=O)[nH]c(=O)n3C)cc1 (centres undefined)	-7%	0%	6	5%	2	-1%
COC(=O)c1sc(S(=O)(=O)NCC(=O)O)c(C(=O)OC)c1C	.	.	.	-14%	.	.
O=C1CC(c2ccco2)CC(O)=C1C=NCCN1CCN(C2CC(=O)N(c3ccccc3)C2=O)CC1 (centres undefined)	-11%	.	-100*	2%	-21	3%
COc1ccc(C(C)=O)c(O)c1	18µM*	-1%	.	4%	.	-2%
Cc1cc(SCC(=O)Nc2ncc(Cl)cc2Cl)nc2ccccc12	-10%	.	2	-23%	-28	3%
COc1ccc(N2CCN(CC(O)COc3ccc(C(C)C)c(C)c3)CC2)cc1 (centres undefined)	.	.	.	.	3	.
C=CCN1CCc2c(cc(O)c(O)c2Cl)C(c2cccc(C)c2)C1 (centres undefined)	-10%	-4%	.	0%	.	-1%
COc1ccc(-n2c(=O)c(-c3cccs3)nc3cnc(N4CCNCC4)nc32)cc1	?	15%	.	19%	.	-3%
COc1cccc(-c2nn3c(-c4ccccn4)nnc3s2)c1	32µM*	0%	26	23%[38.3 µM]	1	0%
COc1ccc(CCNC(=O)CSc2nc(N)c(C#N)c(-c3cccs3)c2C#N)cc1OC	?	-3%	-13	28µM*	1	-4%
O=c1oc2ccccc2c(NCc2cccc(F)c2)c1[N+](=O)[O-]	20µM*	.	202	6%	15	-2%
CC(C)c1nnc(SCC(=O)Nc2ccc3c(c2)OCO3)n1C	-8%	.	-100*	3%	1	-3%
O=C(NCC1CCCO1)c1sc(=S)n2c1[nH]c(=O)c1ccc(C(=O)N3CCCCC3)cc12 (centres undefined)	0.45µM*	?	-22	-9%[38.3 µM]	17	-16%
CCOc1ccc(NCC(=O)Nc2ccc(Cl)cc2C)cc1	-5%	.	-27	3%	6	-7%
COc1ccc(C(=O)N/N=C/c2ccc(OC)c(CSc3ccccn3)c2)cc1	32µM*	.	-7	4%	.	1%
Cc1ccc(C(=O)N2CCN(c3ccc(NC(=S)NC(=O)Cc4ccccc4)cc3)CC2)cc1	-10%	13µM*	-13	14%[38.3 µM]	6	?
O=C1CC(c2ccccc2)Oc2ccccc21 (centres undefined)	-17%	-1%	.	-3%	.	-2%
O=C1CC(Sc2nnnn2C2CCCCC2)C(=O)N1c1ccccc1 (centres undefined)	?	.	-100*	6%	-11	1%
Cc1ccccc1OCC(=O)Nc1sc(C(=O)Nc2cccc(C)c2C)c(C)c1C#N	?	-7%	19	1µM*	?	-7%
